Source: PubChem BioAssay
Rab9 promoter act: qHTS Assay for Rab9 Promoter Activators | Huh7 Rab9 promoter-luciferase reporter, luminescence, 24 h | Potency, µM (top dose mostly 9.22 µM), actives largely listed as activators | 320,000 compounds, 2.8% hits | AID 485297, 2010; also: nearly all actives have a fitted effect of over 60% in size
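Measured in stably transfected Huh7 cells bearing a Rab9 promoter–luciferase construct: 24 h compound treatment at 37 °C, followed by luminescence detection.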
ELG1 genotox: qHTS screen for small molecules that induce genotoxicity in human embryonic kidney (HEK293T) cells expressing luciferase-tagged ELG1 | 330,000 compounds, 1.3% hits | Potency, µM (highest dose often 46 µM), actives largely listed as activators | HEK293T ELG1-luciferase reporter, luminescence, 16 h; also: nearly all actives have a fitted effect of over 60% in size
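ELG1-luciferase HEK293T cells, 2,000/well; compound pinned in; 16 hr, 37 °C, 5% CO2; ONE-Glo, 30 min RT; luminescence on CCD imager.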
KinaseGlo FLuc: Counterscreen for Luciferase (Kinase-Glo TM) Inhibition; Kinase-Glo luciferase, ATP luminescence, 8 min; Potency, µM (top dose mostly 38.3 µM), usual class: inhibitors; 200,000 compounds, 0.28% hits; AID 1379, 2008; also: nearly all actives have a fitted effect of over 60% in size
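Kinase-Glo luciferase light output from ATP and luciferin was measured with 10 uM ATP, within the enzyme's linear range. Buffer: 50 mM imidazole pH 7.2, 50 mM KCl, 7 mM MgCl2, 0.01% Tween 20, 0.05% BSA; luminescence read after 8 min at ambient temperature.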
FLuc counter: qHTS profiling assay for firefly luciferase inhibitor/activator using purifed enzyme and Km concentrations of substrates (counterscreen for miR-21 project); Luciferin 4-monooxygenase (Photinus pyralis), P08659; purified FLuc, Km substrates, luminescence inhibition; Potency, µM (doses to about 57.5 µM), actives largely listed as inhibitors; 360,000 compounds, 6.9% hits; also: nearly all actives have a fitted effect of over 55% in size
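Purified P. pyralis luciferase, 10 nM final, with Km-level 10 uM D-luciferin and 10 uM ATP in 50 mM Tris acetate pH 7.5, 10 mM Mg acetate, 0.01% Tween-20, 0.05% BSA; 6-point qHTS titration about 60 µM downward; luminescence read.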
SMN2 splice up: qHTS Assay for Enhancers of SMN2 Splice Variant Expression; Potency, µM (titrated, usually from 46.1 µM), actives largely listed as activators; HEK293 SMN2-luciferase splicing reporter, luminescence, 30-36 h; 210,000 compounds, 2.8% hits; AID 1458, 2008; also: nearly all actives have a fitted effect of over 55% in size
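HEK293 cells carry an SMN2 minigene-luciferase reporter in which exon 7 inclusion puts luciferase in frame. Cells were seeded at 2000 cells/well, attached for 10-12 hours, then exposed to compounds for 30-36 hours at 37C before ONE-Glo luminescence.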
NPC1 prom act: qHTS Assay for NPC1 Promoter Activators; Huh7 NPC1 promoter luciferase reporter, 24 h; Potency, µM (top dose mostly 9.22 µM), usual class: activators; 320,000 compounds, 2.4% hits; also: nearly all actives have a fitted effect of over 60% in size
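Quantitative HTS used a cell-based reporter: Huh7 cells stably bearing the NPC1 promoter upstream of luciferase were treated with compounds for 24 h, and promoter activation was read as luminescence.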
A number is an active result; [ ] = dose if it differs, or a comment. Rows were chosen to be rich in hits. Some 7.5% of all compounds tested hit in one or more screens of this group. Calls follow the shape of the dose curve; as a rule, active = well fitted curve in the direction sought with a large enough effect; inconclusive = small, poorly fitted or top-dose-only effect, or another doubt; inactive = no such curve, though single readings can be large; an effect the other way counts as inactive or inconclusive.

Screening CC(Sc1nc2c(c(=O)[nH]1)CCCC2)C(=O)Nc1ccccc1C#N (stereo not given) returned Rab9 promoter act inactive, ELG1 genotox inactive, FLuc counter inactive and NPC1 prom act inactive.
COc1ccc(Cc2nc(-c3cccc(C)c3)no2)cc1 was read as Rab9 promoter act inconclusive, ELG1 genotox inconclusive, KinaseGlo FLuc inactive, FLuc counter 13µM, SMN2 splice up inactive and NPC1 prom act inconclusive.
`CC(=O)Nc1cccc(-c2csc(N)n2)c1` gave Rab9 promoter act inactive, ELG1 genotox inactive, KinaseGlo FLuc inactive, FLuc counter inactive, SMN2 splice up inactive and NPC1 prom act inactive.
Screening COc1ccc(NC(=O)C(=O)NCCC2CCCCN2S(=O)(=O)c2ccc(F)cc2)cc1 (stereo not given) returned Rab9 promoter act inactive, ELG1 genotox inactive, FLuc counter inactive and NPC1 prom act inactive.
For Cc1ccc2cccc(N=Cc3c(C)[nH]n(-c4ccccc4)c3=O)c2n1 the results were Rab9 promoter act inactive, ELG1 genotox inconclusive, FLuc counter 16.9µM and NPC1 prom act inactive.
Cc1oc(C(=O)O)cc1COc1ccc2c3c(c(=O)oc2c1C)CCC3 was read as Rab9 promoter act inconclusive, ELG1 genotox inconclusive, KinaseGlo FLuc inactive, FLuc counter 26.9µM, SMN2 splice up inconclusive and NPC1 prom act inactive.
O=C(O)c1cccc(N/N=C/c2ccc(-c3ccccc3)cc2)c1 was read as Rab9 promoter act 0.028µM, ELG1 genotox 0.15µM, KinaseGlo FLuc inactive, FLuc counter 0.076µM, SMN2 splice up 0.2µM and NPC1 prom act 0.025µM.
Screening O=C(N/N=C/c1ccccc1O)NC12CC3CC(CC(C3)C1)C2 returned Rab9 promoter act 6.3µM, ELG1 genotox inconclusive, FLuc counter 21µM and NPC1 prom act inconclusive.
Cc1ccnc(NC(=O)CC(NC(=O)c2ccccc2Cl)c2ccccc2)c1 (stereo not given) was read as Rab9 promoter act inactive, ELG1 genotox 21µM, FLuc counter 11µM and NPC1 prom act inactive.
Screening COc1cccc(OC)c1C(=O)Nc1ccc2c(c1)Cc1ccccc1-2 returned Rab9 promoter act inconclusive, ELG1 genotox inactive, FLuc counter inconclusive and NPC1 prom act inactive.
For COc1ccc([C@]23Cc4ccccc4C(O2)c2c(cc(-c4ccccc4)oc2=O)O3)cc1 the results were Rab9 promoter act inactive[1.84 µM], FLuc counter inactive[11.5 µM] and NPC1 prom act inactive[1.84 µM].
Screening CC(C)COC(=O)/C(C#N)=C/c1c[nH]c2ccccc12 returned Rab9 promoter act inactive, ELG1 genotox inconclusive, KinaseGlo FLuc inactive, FLuc counter inconclusive, SMN2 splice up inactive and NPC1 prom act inactive.
CN(C)/C=C/C(=O)c1cnc(-c2ccccc2)s1 was read as Rab9 promoter act 1.4µM, ELG1 genotox inconclusive, KinaseGlo FLuc inactive, FLuc counter 11µM, SMN2 splice up 11µM and NPC1 prom act 2µM.
For O=C(N/N=C/C(Cl)=C\c1ccccc1)c1cnccn1 the results were Rab9 promoter act inactive, ELG1 genotox inconclusive, KinaseGlo FLuc inactive, FLuc counter 11µM, SMN2 splice up inactive and NPC1 prom act inactive.
COc1cccc2sc(NC(=O)c3ccc(Br)s3)nc12 was read as Rab9 promoter act inconclusive, ELG1 genotox inconclusive, KinaseGlo FLuc inactive, FLuc counter 2.4µM, SMN2 splice up inactive and NPC1 prom act inconclusive.
O=C(Nc1sc2c(c1C(=O)NCC1CCCO1)CCC2)c1cc(=O)c2ccccc2o1 (stereo not given) was read as FLuc counter inactive and SMN2 splice up inactive.
`CC(C)CN(c1ccccc1)S(=O)(=O)c1nnc(NC(=O)C(C)C)s1` gave Rab9 promoter act inactive, ELG1 genotox inactive, FLuc counter inactive and NPC1 prom act inactive.
`COc1ccc(C2C(=O)N(C3CCCCCC3)CC(=O)N2Cc2ccc(C)cc2)cc1OC` (stereo not given) gave FLuc counter inactive.
